Shown are actives, neighbours in structure and some others; about 2.8% of the full set was active somewhere.
WRN inhibitor – qHTS for Inhibitors of WRN Helicase. AID 651768, 2012. hit rate 0.46% among 360,000. Bifunctional 3'-5' exonuclease/ATP-dependent helicase WRN (Homo sapiens), Q14191. WRN helicase unwinding, fluorescent forked duplex, kinetic. Potency, µM (doses to about 114 µM), without a hit: at the top dose activity change, negative = inhibition, most hits filed as inhibitors; note: potency is the fitted concentration of half-maximal effect; % is set by controls: 0 for no effect and ±100 for the full control effect; nearly all actives have a fitted effect of over 55% in size
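Enzyme (20 nM final) and test compound sit together 15 min at room temperature before substrate addition. Substrate is a single-forked duplex oligonucleotide (100 nM) labelled with fluorophore and quencher, with 2 mM ATP; helicase unwinding raises red fluorescence, read kinetically.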
PI5P4K alpha inh – qHTS for Inhibitors of phosphatidylinositol 5-phosphate 4-kinase (PI5P4K). Phosphatidylinositol 5-phosphate 4-kinase type-2 alpha (Homo sapiens), P48426. PI5P4Kalpha enzyme, ADP-Glo luminescence, 60 min; active compounds read low. max response, %. hit rate 1.2% among 330,000. AID 652105, 2013; active = max response of -50% or lower; inconclusive = between -30% and -50%; inactive = -30% or higher; note: value at the top dose of about 77 µM; % is set by controls: 0 for no effect and ±100 for the full control effect
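qHTS, 1536-well: enzyme/substrate mix, compound by pin tool, 5 microM ATP final; RT 60 min; ADP-Glo reagents 1 (45 min) then 2 (30 min); luminescence.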
Pol beta inh – qHTS Assay for Inhibitors of DNA Polymerase Beta; Potency, µM (titrated, usually from 114 µM), without a hit: at the top dose activity change, negative = inhibition, most hits filed as inhibitors; P06746; hit rate 1.3% among 340,000; AID 485314, 2010; Pol beta primer extension/strand displacement, fluorescence kinetic; note: potency is the fitted concentration of half-maximal effect; % is set by controls: 0 for no effect and ±100 for the full control effect
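Values derive from four-parameter Hill fits of normalized kinetic data: reads at 0 and 10 min following addition of 50 nM substrate to 10 nM Pol beta preincubated 15 min with compound.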
Pol eta inh-1 – qHTS for Inhibitors of Polymerase Eta. DNA polymerase eta (Homo sapiens), Q9Y253. Potency, µM (highest dose often 114 µM), inactives show top-dose activity change, negative = inhibition, most hits filed as inhibitors. recombinant Pol eta, fluorescent DNA replication assay. hit rate 1.2% among 390,000; note: potency is the fitted concentration of half-maximal effect; % is set by controls: 0 for no effect and ±100 for the full control effect
Target sequence (Q9Y253 whole entry, looked up): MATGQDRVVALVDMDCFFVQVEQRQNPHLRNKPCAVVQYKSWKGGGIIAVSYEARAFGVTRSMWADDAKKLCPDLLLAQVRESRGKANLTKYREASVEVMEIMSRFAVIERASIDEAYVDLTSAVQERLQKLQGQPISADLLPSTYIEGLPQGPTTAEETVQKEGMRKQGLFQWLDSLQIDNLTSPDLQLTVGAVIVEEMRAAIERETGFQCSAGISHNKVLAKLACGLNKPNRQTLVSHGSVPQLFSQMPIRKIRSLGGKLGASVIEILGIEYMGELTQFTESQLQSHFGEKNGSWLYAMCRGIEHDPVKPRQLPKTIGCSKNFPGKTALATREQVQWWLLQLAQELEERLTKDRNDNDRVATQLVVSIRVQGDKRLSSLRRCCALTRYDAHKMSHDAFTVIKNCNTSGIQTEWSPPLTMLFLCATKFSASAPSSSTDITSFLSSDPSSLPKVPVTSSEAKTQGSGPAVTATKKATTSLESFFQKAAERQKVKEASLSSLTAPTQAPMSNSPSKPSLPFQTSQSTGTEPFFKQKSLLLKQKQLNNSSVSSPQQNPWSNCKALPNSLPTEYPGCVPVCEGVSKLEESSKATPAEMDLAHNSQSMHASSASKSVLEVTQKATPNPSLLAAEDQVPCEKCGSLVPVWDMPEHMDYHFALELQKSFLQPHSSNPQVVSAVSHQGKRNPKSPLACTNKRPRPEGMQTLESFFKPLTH
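Pol eta (10 nM) was preincubated with compounds for 15 min at room temperature, after which fluorescent replication substrate (50 nM final) was added to start the reaction. Fluorescence was read kinetically at 0 and 10 min.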
POLK inh – qHTS for Inhibitors of Polymerase Kappa; hit rate 0.53% among 400,000; purified Pol kappa, fluorescent DNA synthesis assay, 10 min; Potency, µM (titrated, usually from 107 µM), without a hit: at the highest dose activity, negative = inhibition, most hits filed as inhibitors; DNA polymerase kappa (Homo sapiens), Q9UBT6; AID 588579, 2011; note: potency is the fitted concentration of half-maximal effect; % is set by controls: 0 for no effect and ±100 for the full control effect
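Enzyme at 10 nM met test compounds for 15 min at room temperature. Substrate addition (50 nM final) began the reaction, which was monitored by fluorescence at 0 and 10 min.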
POLI inh – qHTS for Inhibitors of Polymerase Iota; Potency, µM (doses to about 115 µM), for the others: top-dose activity, negative = inhibition, usual class: inhibitors; DNA polymerase iota (Homo sapiens), Q9UNA4; Pol iota fluorescent replication assay, 10 min; hit rate 1% among 390,000; note: potency is the fitted concentration of half-maximal effect
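Fluorescent replication assay read twice, at 0 min and 10 min after adding 50 nM (final) substrate. Enzyme (10 nM) and compounds were first incubated 15 min at room temperature; enzyme-free buffer wells were negative controls.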
PGK validate – qHTS for inhibitors of Phosphogylcerate Kinase: Hit Validation Screen | shares compounds with POLK inh | TbPGK coupled GAPDH assay, Kinase-Glo luminescence | Potency, µM (titrated, usually from 57.5 µM), for inactives: at the top dose activity change, negative = inhibition, hits mostly inhibitors | hit rate 79% among 500; note: potency is the fitted concentration of half-maximal effect; % is set by controls: 0 for no effect and ±100 for the full control effect; nearly all actives have a fitted effect of over 65% in size
POLI cherry-pick – qHTS for Inhibitors of Polymerase Iota: Confirmatory Assay for Cherry-picked Compounds | shares compounds with POLK inh | Pol iota primer extension, TAMRA/BHQ fluorescence | Potency, µM, actives largely listed as inhibitors | hit rate 77% among 1,500 | AID 720496, 2013; note: potency is the fitted concentration of half-maximal effect
Pol eta inh-2 – qHTS for Inhibitors of Polymerase Eta: Confirmatory Assay for Cherry-picked Compounds; Potency, µM, actives largely listed as inhibitors; shares compounds with Pol eta inh-1; AID 720502, 2013; hit rate 64% among 2,600; Pol eta primer extension, TAMRA/BHQ fluorescence, 10 min; note: potency is the fitted concentration of half-maximal effect
ADP-Glo interf – qHTS for Inhibitors of PI5P4K: ADP-Glo counter assay | shares compounds with PI5P4K alpha inh | ADP-Glo detection counter-screen, luciferase luminescence, no enzyme | Potency, µM (highest dose often 76.9 µM), for the others: top-dose activity change, negative = inhibition, most hits filed as inhibitors | 1,100 tested, under 10 active | AID 743285, 2014
An asterisk follows results filed as active; ? = inconclusive; · = not tested or not shown; [ ] = another dose, or the depositor's remark. Unless noted, calls come from the whole dose curve; as a rule, active = well fitted curve in the direction sought with a large enough effect; inconclusive = small, poorly fitted or top-dose-only effect, or another doubt; inactive = no such curve, though single readings can be large; an effect the other way counts as inactive or inconclusive.

SMILES	WRN inhibitor	PI5P4K alpha inh	Pol beta inh	Pol eta inh-1	POLK inh	POLI inh	POLI cherry-pick	Pol eta inh-2	ADP-Glo interf	others
CC(NC(=O)C1CCCN1C(=O)CN)C(=O)O (stereo not drawn)	·	·	·	·	10.1%[60.1 µM]	·	·	·	·
O=C(C[n+]1ccncc1)c1cccc2ccccc12	·	·	·	·	-14.3%	-3.4%	·	·	·
CN(C)CCNC(=O)C(c1ccccc1)c1ccccc1	2.8%	3.3	-6.4%	-17.2%	-1.1%	49.8%	·	·	·
Cc1c(CC(=O)O)c(=O)oc2c(C)c3occ(-c4ccc(Br)cc4)c3cc12	-15.8%[11.6 µM]	-50.7*	22.4µM*	?	-6.1%	20.4%	42.3*	75.7*	-7.3%
Cc1ccc(NC(=O)CN(C)C(=O)c2cc(-c3ccco3)nc3ccccc23)cc1	70.8µM*	-95.5*	·	20µM*	50.1µM*	17.8µM*	42.3*	60.1*	-7.6%
CC1CCCC(C)N1C(=O)COC(=O)CNC(=O)c1ccccc1 (stereo not drawn)	-10.4%	-3.5	·	-13.3%	-12.2%	11.4%	·	·	-1.3%
c1cc2c(cc1C1=NNC(=NC3CC3)SC1)OCCO2	0.0%	-50.9*	-9.6%	-0.2%	-19.9%	?	·	·	?	PGK validate=9.19µM*
Cc1cc(C(=O)OCC(=O)Nc2cc(S(=O)(=O)N3CCOCC3)ccc2Cl)c(C)o1	-10.7%[57.1 µM]	4.5	?	3.0%	-18.5%	?	·	·	1.0%
Cc1nn(-c2nc3ccccc3[nH]2)c(=O)c2ccccc12	-9.3%	-60.1*	0.6%	-9.2%	-0.5%	29.3%	·	·	?	PGK validate=2.91µM*
O=C(CSc1nnc(-c2cnccn2)n1Cc1ccco1)c1ccccc1	-11.5%	-2.5	-2.6%	0.8%	-10.8%	-2.8%	·	·	·

Compound activity (PubChem)
